hcDAF12 agonist – activates DAF-12 receptor from parasite H. contortus. HEK293 hcDAF-12 lit1-tk-luc reporter, luminescence; 0% DMSO, 100% Δ7-dafachronic acid. activation, % at 6.8 µM. 370,000 tested, 1.4% active. AID 652067;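 active = activation above the mean of all tested compounds plus 3 SD, cut at about 5.5% in these data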;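 also: 100% = response to 3 µM Δ7-dafachronic acid high control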
SMARCA2 activ – activators of SMARCA2 function. MG213 cells, MMTV-luciferase reporter, dexamethasone, overnight. activation, % at 9.1 µM. 370,000 tested, 1% active; in the data active = activation above about 7.8%;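 also: 0% = vehicle wells and 100% = reference activator wells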
ssDAF12 agonist – S. stercoralis DAF-12 activation, primary screen; 370,000 tested, 1% active; HEK293 ssDAF-12/GRIP1 lit1-tk-luc reporter, luminescence; % of 3 µM dafachronic acid response; activation, % at 6.8 µM; AID 652126;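 active = activation above the mean over all tested compounds plus 3 SD, cut at about 0.9% in these data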;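 also: 0% = DMSO-only wells and 100% = 3 µM delta7-dafachronic acid wells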
hgDAF12 agonist – activates the H. glycines DAF-12 receptor ligand-binding domain; activation, % at 6.8 µM; AID 687014; 370,000 tested, 1.8% active; HEK293 GAL4-hgDAF12 UAS-luciferase reporter, agonist luminescence; normalized to butyrate control;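 active = activation above a cutoff set at the mean of all screened compounds plus 3 SD, cut at about 10% in these data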;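 also: 0% = DMSO wells and 100% = sodium butyrate wells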
DAX1 inh – inhibitors of DAX1 repression of SF-1 activated StAR promoter; HEK293T StAR-luciferase reporter, SF-1/DAX-1 repression relief; inhibition, % at 6.8 µM; 370,000 tested, 1.1% active; AID 652010;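 active = inhibition above the mean over all tested compounds plus 3 SD, cut at about 3.6% in these data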;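 also: 0% = DAX-1 cells with DMSO and 100% = cells lacking DAX-1 with DMSO; higher inhibition means more luminescence from relief of DAX-1 repression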
hgDAF12 conf – hgDAF-12 agonism, confirmation assay; shares compounds with hgDAF12 agonist; HEK293 GAL4-hgDAF12 luciferase reporter, agonist mode; percent of butyrate response; activation, % at 6.8 µM; 3,300 tested, 80% active; AID 743050;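 active = mean activation over triplicate wells above the hit cutoff derived from the earlier primary screen, cut at about 11% in these data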;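 also: 0% = DMSO low control and 100% = 2 mM sodium butyrate high control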
LXRb DAF12 ctr – activates human LXR-beta, counter-screen for DAF-12 agonists; activation, % at 6.8 µM; shares compounds with hgDAF12 agonist; HEK293 Gal4-LXR luciferase reporter, 24 h; AID 743051; 3,300 tested, under 10 active;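 active = mean activation of the triplicate above a set limit carried over from the primary screen, none filed active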
Target sequence (P55055 whole entry, looked up, the tested form may be a part): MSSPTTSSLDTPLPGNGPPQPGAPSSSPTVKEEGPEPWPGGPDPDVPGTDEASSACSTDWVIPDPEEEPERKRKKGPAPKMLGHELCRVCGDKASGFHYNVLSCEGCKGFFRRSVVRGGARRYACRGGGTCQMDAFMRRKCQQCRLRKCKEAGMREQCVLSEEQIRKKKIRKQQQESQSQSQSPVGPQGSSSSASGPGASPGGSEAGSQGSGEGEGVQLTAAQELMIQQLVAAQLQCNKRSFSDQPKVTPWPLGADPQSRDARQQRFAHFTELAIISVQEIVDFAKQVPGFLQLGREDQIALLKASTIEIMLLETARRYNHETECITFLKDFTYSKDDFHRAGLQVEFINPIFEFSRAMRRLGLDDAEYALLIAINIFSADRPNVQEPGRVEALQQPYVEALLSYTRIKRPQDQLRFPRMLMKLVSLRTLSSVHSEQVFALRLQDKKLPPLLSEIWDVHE
Starred values were filed as active, the others as inactive. The list is not random: actives were taken first. Their share in the collection is about 4.2%.

O=C(/C=C/c1ccco1)NCc1ccc2c(c1)OCO2 was read as hcDAF12 agonist 0.3, SMARCA2 activ 3.5, ssDAF12 agonist -1.7, hgDAF12 agonist 2.5 and DAX1 inh 1.3.
Screening N#Cc1ccc(OC[C@@H](O)CN2CCC(C(O)(c3ccccc3)c3ccccc3)CC2)cc1 returned hcDAF12 agonist -0.5, SMARCA2 activ -2.7, ssDAF12 agonist -1.6, hgDAF12 agonist -4.2 and DAX1 inh -0.5.
For O=C(O)c1ccc(N/N=C/C2=Cc3ccccc3OC2)cc1 the results were hcDAF12 agonist 3.1, SMARCA2 activ 0.5, ssDAF12 agonist 0.3, hgDAF12 agonist 19.0*, DAX1 inh 4.1*, hgDAF12 conf 16.2* and LXRb DAF12 ctr 0.4.
`O=C(NN1C(=O)c2ccccc2NC1c1ccco1)c1ccc([N+](=O)[O-])cc1` (stereo unspecified) gave hcDAF12 agonist 1.5, SMARCA2 activ 0.8, ssDAF12 agonist -1.2, hgDAF12 agonist 17.9*, DAX1 inh -0.3, hgDAF12 conf -0.1 and LXRb DAF12 ctr 0.0.
C=CCN1[C@H](CC(C)C)COc2cccc(F)c2S1(=O)=O was read as hcDAF12 agonist -0.3, SMARCA2 activ -1.5, ssDAF12 agonist -0.9, hgDAF12 agonist 0.3 and DAX1 inh -1.2.
`CCOC(=O)c1cn2nc(Oc3ccc(OC)cc3)ccc2n1` gave hcDAF12 agonist 2.6, SMARCA2 activ -0.7, ssDAF12 agonist -0.9, hgDAF12 agonist -2.0 and DAX1 inh 0.1.
Cc1cc(NO)nc(-c2ccc(Br)cc2)n1 was read as hcDAF12 agonist 3.8, SMARCA2 activ 6.2, ssDAF12 agonist 0.3, hgDAF12 agonist 13.3*, DAX1 inh 0.4, hgDAF12 conf 19.1* and LXRb DAF12 ctr 0.6.
For Cc1nc2cc(NC(=O)C3COc4ccccc4O3)ccc2s1 (stereo unspecified) the results were hcDAF12 agonist 2.1, SMARCA2 activ -0.2, ssDAF12 agonist -0.1, hgDAF12 agonist 9.5 and DAX1 inh 3.3.
For COc1ccc2cc(CCNC(=O)c3cccs3)c(=O)[nH]c2c1 the results were hcDAF12 agonist 4.2, SMARCA2 activ 1.9, ssDAF12 agonist -0.1, hgDAF12 agonist 15.4*, DAX1 inh 4.0*, hgDAF12 conf 11.4* and LXRb DAF12 ctr 0.5.
`Cc1ccc(O)c(C2=NNC(c3ccc(Cl)cc3)C2)c1` (stereo unspecified) gave hcDAF12 agonist 5.7*, SMARCA2 activ 0.7, ssDAF12 agonist 0.6, hgDAF12 agonist 14.6*, DAX1 inh 3.0, hgDAF12 conf 12.7* and LXRb DAF12 ctr 0.6.
`Nc1c(C(=O)Nc2ccccc2)sc2nc(N3CCOCC3)c3c(c12)CCCC3` gave hcDAF12 agonist 2.3, SMARCA2 activ 3.0, ssDAF12 agonist 0.5, hgDAF12 agonist 14.6*, DAX1 inh 3.8*, hgDAF12 conf 4.9 and LXRb DAF12 ctr 0.1.
Screening COC(=O)c1ccc(N)c2c(N)ccc(C(=O)OC)c12 returned hcDAF12 agonist 2.1, SMARCA2 activ -4.1, ssDAF12 agonist -1.0, hgDAF12 agonist -3.5 and DAX1 inh -0.7.
Cc1ccc(NC(=O)c2cc3c(s2)CCCC3)cc1 was read as hcDAF12 agonist 5.4, SMARCA2 activ -1.0, ssDAF12 agonist 0.4, hgDAF12 agonist 19.1*, DAX1 inh 4.2*, hgDAF12 conf 17.4* and LXRb DAF12 ctr 1.0.
For O=C(c1ccc(-c2cccc(Cl)c2Cl)o1)N1CCOCC1 the results were hcDAF12 agonist 3.7, SMARCA2 activ -0.7, ssDAF12 agonist 0.0, hgDAF12 agonist 17.1*, DAX1 inh 4.0*, hgDAF12 conf 15.5* and LXRb DAF12 ctr 0.6.
`COc1cccc(NC(=O)n2ccc3ccc(-c4ccc5ccn(C(=O)Nc6cccc(OC)c6)c5c4)cc32)c1` gave hcDAF12 agonist -0.8, SMARCA2 activ -2.8, ssDAF12 agonist -0.9, hgDAF12 agonist -0.9 and DAX1 inh -2.5.
For O=C(CSc1ccccc1)Nc1ccc(-c2nc3ccccc3[nH]2)cc1 the results were hcDAF12 agonist -0.3, SMARCA2 activ 2.3, ssDAF12 agonist -1.1, hgDAF12 agonist 15.8*, DAX1 inh 2.1, hgDAF12 conf 12.6* and LXRb DAF12 ctr 0.5.
Screening CCCCCCCCCCCCN1CCSCCS1(=O)=O returned hcDAF12 agonist -2.1, SMARCA2 activ -5.0, ssDAF12 agonist -1.2, hgDAF12 agonist -1.2 and DAX1 inh 1.5.
Screening CC(=O)Nc1ccc(N=Cc2ccc(OCc3ccccc3)cc2)cc1 returned hcDAF12 agonist 4.5, SMARCA2 activ -3.5, ssDAF12 agonist -0.1, hgDAF12 agonist 13.6*, DAX1 inh -0.6, hgDAF12 conf 10.9* and LXRb DAF12 ctr 0.3.
`COc1ccc(/C(N)=N/OC(=O)c2ccco2)cc1OC` gave hcDAF12 agonist 1.9, SMARCA2 activ 4.7, ssDAF12 agonist -0.1, hgDAF12 agonist 17.8*, DAX1 inh 3.3, hgDAF12 conf 12.6* and LXRb DAF12 ctr 0.3.
`O[C@H](COc1ccc(F)cc1)CN1CCC(C(O)(c2ccccc2)c2ccccc2)CC1` gave hcDAF12 agonist 2.7, SMARCA2 activ 3.3, ssDAF12 agonist -1.0, hgDAF12 agonist 2.1 and DAX1 inh 0.6.
`Cn1ccc2cc(OCc3ccccc3)ccc21` gave hcDAF12 agonist 4.5, SMARCA2 activ 3.9, ssDAF12 agonist 1.4*, hgDAF12 agonist 22.1*, DAX1 inh 4.2*, hgDAF12 conf 15.1* and LXRb DAF12 ctr 0.7.
Screening C[C@H](CO)N1C[C@H](C)[C@@H](CN(C)C(=O)Nc2cccc(C(F)(F)F)c2)OCc2cn(nn2)CCCC1=O returned hcDAF12 agonist -0.5, SMARCA2 activ -0.9, ssDAF12 agonist -1.3, hgDAF12 agonist -3.2 and DAX1 inh -0.5.
CCOC(=O)C1CCCN(c2c(NCCN3CCCCC3CC)c(=O)c2=O)C1 (stereo unspecified) was read as hcDAF12 agonist -2.8, SMARCA2 activ -4.7, ssDAF12 agonist -0.7, hgDAF12 agonist 0.0 and DAX1 inh 0.5.
Screening Cc1cc(NC(=O)CSc2nc3c(cc2C#N)CCC3)no1 returned hcDAF12 agonist 3.7, SMARCA2 activ 1.9, ssDAF12 agonist -0.6, hgDAF12 agonist 13.2*, DAX1 inh 2.6, hgDAF12 conf 15.2* and LXRb DAF12 ctr 1.0.
CSCCC(NS(=O)(=O)c1ccc2c(c1)oc(=O)n2C)C(=O)NCc1ccc(C)cc1 (stereo unspecified) was read as hcDAF12 agonist -1.4, SMARCA2 activ 0.7, ssDAF12 agonist -1.3, hgDAF12 agonist 1.1 and DAX1 inh 0.4.
Screening COc1cc(OC)cc(C(=O)O/N=C(\N)c2ccccn2)c1 returned hcDAF12 agonist 2.2, SMARCA2 activ 5.2, ssDAF12 agonist 0.4, hgDAF12 agonist 13.3*, DAX1 inh 0.8, hgDAF12 conf 13.0* and LXRb DAF12 ctr 0.5.
Screening CN1C2=N[C@@H](c3cccc(C(F)(F)F)c3)CC(=O)N2/C(=C\c2ccccc2)[C@H]1c1ccccc1 returned hcDAF12 agonist -0.9, ssDAF12 agonist -1.3 and hgDAF12 agonist 2.5.

Source: PubChem BioAssay
